# JMJD2A Tudor inh = inhibitors of human JMJD2A Tudor domain; AlphaScreen JMJD2A-Tudor / H3K4me3 peptide binding; AID 504339; Potency, µM (doses to about 114 µM), actives largely listed as inhibitors; O75164; 4.4% of 390,000 active; note: nearly all actives have a fitted effect of over 50% in size
# G9a inh = G9a (human) methyltransferase inhibition; Q96KQ7; G9a H3K9 monomethylation, AlphaScreen, 2 h; Potency, µM (highest dose often 102 µM), actives largely listed as inhibitors; 8.8% of 350,000 active; AID 504332; note: nearly all actives have a fitted effect of over 75% in size
#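 Methyltransferase reactions run at room temperature for 2 h (20 nM enzyme, 500 nM biotin-H3K9 peptide, 20 uM SAM) after a 15 min compound preincubation; product detected by AlphaScreen beads and anti-H3K9me1 antibody.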
# L3MBTL1 inh = inhibitors of human L3MBTL1; 0.66% of 230,000 active; Potency, µM (top dose mostly 57.1 µM), usual class: inhibitors; Q9Y468; AID 485360; AlphaScreen L3MBTL1–H3K9me1 peptide binding; note: nearly all actives have a fitted effect of over 60% in size
#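 L3MBTL1 (50 nM) pre-complexed 30 min with biotinylated H3(1-15)K9me1 peptide (75 nM), then compounds added for 30 min at room temperature; AlphaScreen streptavidin donor/nickel chelate acceptor beads (10 ug/mL final) read after 30 min dark incubation.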
# PI5P4Ka inh = PI5P4K alpha (human) kinase inhibition; PI5P4Kalpha enzyme, ADP-Glo luminescence, 60 min; hits give low values; P48426; 1.2% of 330,000 active; max response, %; AID 652105; active = max response of -50% or lower; inconclusive = between -30% and -50%; inactive = -30% or higher; note: value at the top dose of about 77 µM
# Target sequence (P48426 whole entry, looked up): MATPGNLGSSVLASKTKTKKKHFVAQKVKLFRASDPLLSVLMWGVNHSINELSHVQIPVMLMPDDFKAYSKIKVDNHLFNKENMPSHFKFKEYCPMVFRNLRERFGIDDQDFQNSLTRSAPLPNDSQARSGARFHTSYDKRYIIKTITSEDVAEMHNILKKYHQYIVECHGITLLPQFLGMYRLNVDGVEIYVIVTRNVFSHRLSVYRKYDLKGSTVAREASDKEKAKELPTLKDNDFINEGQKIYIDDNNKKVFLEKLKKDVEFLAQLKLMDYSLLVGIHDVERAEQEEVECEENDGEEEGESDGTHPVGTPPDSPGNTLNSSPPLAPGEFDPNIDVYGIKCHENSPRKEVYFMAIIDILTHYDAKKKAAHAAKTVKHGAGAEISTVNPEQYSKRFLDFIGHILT
#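 Enzyme plus substrate dispensed, test compounds pinned in, then ATP (5 microM final) added. After 60 min at RT, ADP-Glo reagent 1 for 45 min and reagent 2 for 30 min preceded luminescence imaging.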
# BAZ2B block = blocks human BAZ2B. AlphaScreen BAZ2B-H3K14Ac peptide displacement. 4.4% of 360,000 active. Potency, µM (titrated, usually from 114 µM), usual class: inhibitors. Q9UIF8; note: nearly all actives have a fitted effect of over 60% in size
#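 BAZ2B (50 nM) with biotin-H3(5-23)K14Ac peptide (50 nM) in PBS pH 7.4, 0.01% Tween-20, preformed 30 min, then compound 30 min at room temperature; top concentration 110uM. AlphaScreen streptavidin donor/nickel chelate acceptor beads (10 ug/mL final), 20 min dark, signal read.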
# HP1b binding inh = HP1-beta chromodomain-methylated histone interaction inhibition; P83916; AlphaScreen HP1-beta / biotin-H3K9me3 peptide binding; Potency, µM (titrated, usually from 114 µM), usual class: inhibitors; 0.56% of 390,000 active; AID 540317; note: nearly all actives have a fitted effect of over 70% in size
# Target sequence (P83916 whole entry, looked up): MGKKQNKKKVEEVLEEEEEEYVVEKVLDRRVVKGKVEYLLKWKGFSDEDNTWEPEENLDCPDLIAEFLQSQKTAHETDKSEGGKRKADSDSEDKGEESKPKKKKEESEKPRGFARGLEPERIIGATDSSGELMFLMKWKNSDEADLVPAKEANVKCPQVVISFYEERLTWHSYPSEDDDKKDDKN
#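 Compound inhibition of the preformed complex between 50 nM HP1-beta and 50 nM biotinylated H3K9me3 peptide was read by AlphaScreen. Buffer was PBS pH 7.4 with 0.01% Tween-20. Incubations ran 30 min at room temperature, with 10 ug/mL donor/acceptor beads.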
# Numbers stand for hits; n = inactive; u = inconclusive; x = no result given; ! = not active in a repeat; [ ] = remark or other dose. Most compounds without a hit are left out; they make up all but 11% or so of the library. Unless noted, calls come from the whole dose curve; as a rule, active = well fitted inhibition curve with a large enough effect; inconclusive = small, poorly fitted or top-dose-only effect; inactive = no such curve, though single readings can be large or run the other way.
SMILES,JMJD2A Tudor inh,G9a inh,L3MBTL1 inh,PI5P4Ka inh,BAZ2B block,HP1b binding inh
Cc1nnc(SCC2=C(C(=O)O)N3C(=O)C(NC(=O)c4cc(F)c(F)cc4Cl)C3SC2)s1 (stereo unspecified),n,28µM,x,n,79µM,n
CCOC(=O)c1c(NC(=O)CSc2cn(CCNC(=O)c3c(F)cccc3F)c3ccccc23)sc2c1CCCC2,n,n,x,x,n,n
Cc1cc2ccccn2c1C(=O)c1ccc(C#N)cc1,n,u,x,n,u,n
CN1CCN(C(=O)c2ccc3c(c2)N(Cc2ccc(Cl)cc2)C(=O)c2ccccc2S3(=O)=O)CC1,n,u,x,x,n,n
O=C(NCCNc1ccc([N+](=O)[O-])cc1)c1cccc(Br)c1,n,n,n,n,n,n
Cc1oc(C(=O)O)cc1COc1cccc2ccccc12,n,u,n,n,n,n
O=C(CCNS(=O)(=O)c1cccc(Cl)c1)OCC(=O)N1CCN(C(=O)c2ccco2)CC1,u,n[2.33 µM],n,n,n,n
CN(C)S(=O)(=O)c1ccc(C(=O)Oc2cc(=O)[nH]c3ccccc23)cc1,n,70.8µM,n,n,n,n
Cc1ccc(-c2noc(CN(C3CCCCC3)S(=O)(=O)c3ccc(C)cc3)n2)cc1,n,n,x,x,n,n
COc1cc([N+](=O)[O-])cc(/C=N\NC(=O)C2COc3ccccc3O2)c1O (stereo unspecified),56µM,u,u,n,40µM,n
Cc1cc(C)c(NC(=O)c2cc3c(nc4sccn43)s2)c(C)c1,n,50µM,n,n,n,n
COc1ccc(N2CCN(C(=O)CSc3n[nH]c(-c4ccccc4)n3)CC2)cc1,n,16µM,x,x,n,n
COC(CNC(=O)C1CCN(C(=O)c2cc3oc(C)cc3n2Cc2c(F)cccc2Cl)CC1)OC,n,31.6µM,x,n,n,n
N#CC(C#N)=Cc1cc2ccccc2nc1N1CCCCC1,u,u,n,n,39.8µM,n
Cc1cccc(CN2CCc3c([nH]c4ccccc34)C2)c1,20µM,45µM,x,n,50µM,45µM
O=C1CC(Sc2ncccn2)C(=O)N1c1ccccc1 (stereo unspecified),n,u,x,n,n,n
Cc1cc(-n2c(C)cc(C(=O)COc3ccc4ccc(=O)oc4c3)c2C)no1,n,n[12.7 µM],u,n,n,n
O=C(CCN1CCCC1)c1cccs1,n,25µM,n,n,n,n
O=C1/C(=C/c2cccnc2)Oc2cc(OS(=O)(=O)c3ccc(F)cc3)ccc21,40µM,n,x,x,n,n
COc1ccc(C(=O)Nc2nc(-c3cccs3)cs2)cc1,n,n,x,n,n,n
Cc1ccccc1C(=O)NNC(=O)CCc1ccccc1,n[11.4 µM],n[12.7 µM],u,n,n,n
CN(C)c1ccc(C=c2c3cc([N+](=O)[O-])ccc3n3c2cc(-c2ccccc2)[n+]3C)cc1,11.2µM,x,x,-77.8,x,11.2µM
O=C(CCC(=O)c1ccc(-c2ccccc2)cc1)Nc1cccnc1,n,50µM,x,n,n,n
O=C(COc1ccc(F)cc1)NC1CC(=O)N(c2ccc3c(c2)OCCO3)C1 (stereo unspecified),n,n,x,x,n,n
O=S1(=O)N=C(Oc2ccccc2)c2ccccc21,89µM,n,n,n,n,n
SMILES,JMJD2A Tudor inh,G9a inh,L3MBTL1 inh,PI5P4Ka inh,BAZ2B block,HP1b binding inh
C=C1CC[C@H](O)C/C1=C/C=C1\CCC[C@]2(C)[C@@H]([C@H](C)/C=C/[C@H](C)C(C)C)CC[C@@H]12,u,14µM,n,n,n,n
O=C(CNC(=O)c1ccc(Cl)cc1)Nc1ccc(S(=O)(=O)Nc2ncccn2)cc1,n,22µM,n,n,u,n
CC(=O)N1CCN(CC(=O)Nc2cc([N+](=O)[O-])ccc2Cl)CC1,n,40µM,x,n,n,n
CCN(CC)C(=O)c1[nH]cnc1C(=O)N[C@@H](C)c1ccccc1,n,n[0.501 µM],n,n,u,n
COc1cc2c(CCNC(C)=O)c[nH]c2cc1O,n,20µM!,x,n,x,n
CCOc1cc(C(=S)N2CCOCC2)ccc1OC(=O)c1cc(OC)c(OC)c(OC)c1,n,n,x,n,n,n
c1cncc(-c2nnc(-c3cccnc3)nn2)c1,n,8.91µM,n,n,n,u
CCCCn1c(=O)[nH]c(=O)c2c1nc(-c1ccncc1)n2CCOC,n,n[12.7 µM],n,n,n,n
COC(=O)c1ccc2c(=O)n(CCN3CCOCC3)c(SCC(=O)Nc3ccccc3OC)nc2c1,x,x,x,n,x,x
O=c1cnc2cnc(N3CCOCC3)nc2n1C[C@H]1CCCO1,x,n[12.7 µM],x,x,x,x
C=CCN1C(=O)C(CC(=O)O)SC1=Nc1ccc(N=Nc2ccccc2)cc1 (stereo unspecified),u,39.8µM,x,n,39.8µM,n
O=C1C(Cl)=C(N2CCOCC2)C(=O)N1c1ccc(Br)cc1,n,45µM,n,n,n,n
CC(=O)c1cccc(NC(=O)c2cc3nc(-c4ccc(Br)cc4)cc(C(F)(F)F)n3n2)c1,n,n,x,x,n,n
CC(=O)Nc1ccc(-c2csc(Nc3ccccn3)n2)cc1,n,x,x,n,n,n
COc1ccc(N2CCN(C(=O)c3cccnc3SCc3cccc(Br)c3)CC2)cc1,22µM,13µM,x,n,u,u
O=C(O)c1c[nH]ccc1=O,7.1µM,u,n,x,u,n
CC1(C)OC(=O)C2(Cc3cc([N+](=O)[O-])ccc3N3CCCCC32)C(=O)O1 (stereo unspecified),n,x,x,x,x,n
CCOc1ccc(NC(=O)c2nc(S(=O)(=O)Cc3ccccc3F)ncc2Cl)cc1,n,n,x,x,n,n
CCN1CCN(C(=O)C2CCN(Cc3cc(Cl)ccc3O)CC2)CC1,10µM,10µM,x,x,u,u
Cc1ccc(OCC(=O)Nc2ccc3nc(SCC(=O)N4CCOCC4)sc3c2)cc1,n,n,x,x,n,n
O=C(N/N=C/c1cccc([N+](=O)[O-])c1)c1nc2ccccc2c(=O)[nH]1,n,n,n,n,n,n
Cc1cccc(NC(=S)NCc2ccc3c(c2)cc(C)n3C)c1C,35µM,n,n,n,35µM,u
CC(Cc1nnc(N)s1)c1ccccc1 (stereo unspecified),n,32µM,n,n,n,n
CCOc1ccc(-c2nnc(SCC(=O)NCCc3ccccc3)nc2-c2ccc(OCC)cc2)cc1,n,n,x,x,n,n
O=C(Nc1ccccc1O)c1cc(S(=O)(=O)N2CCCC2)ccc1Cl,n,n,x,x,u,n
CC(C)(C)c1ccc(/C=C/C(=O)c2ccc(NC3=NCCCS3)cc2)cc1,u,39.8µM,n,n,u,n
O=C(c1ccc(Cl)cc1)N1CCCCC1CCN1CCOCC1 (stereo unspecified),n,n,x,x,n,n
OCCNC1=NCCN1,n,n[12.7 µM],n,n,n,n
COc1ccc(-c2csc(NC(C)=O)n2)cc1OC,56µM,n,x,n,n,n

# Bioassay records (PubChem BioAssay)
